An excerpt weighted towards active compounds, which were near 5.7% of everything screened.
JMJD2A Tudor inh = inhibitors of human JMJD2A Tudor domain | Potency, µM (titrated, usually from 114 µM), without a hit: at the top dose activity change, negative = inhibition, actives largely listed as inhibitors | AID 504339 | actives 4.4% (n = 390,000) | AlphaScreen JMJD2A-Tudor / H3K4me3 peptide binding; also: potency is read from the fitted curve at half-maximal effect; % is scaled to controls: 0 for no effect and ±100 for the full control effect; nearly all actives have a fitted effect of over 50% in size
HP1b chromo inh = blocks HP1-beta chromodomain binding to methylated histone tails | P83916 | AlphaScreen HP1-beta / biotin-H3K9me3 peptide binding | Potency, µM (doses to about 114 µM), without a hit: at the highest dose activity change, negative = inhibition, most hits filed as inhibitors | actives 0.56% (n = 390,000) | AID 540317; also: potency is read from the fitted curve at half-maximal effect; nearly all actives have a fitted effect of over 70% in size
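Compound inhibition of the preformed complex between 50 nM HP1-beta and 50 nM biotinylated H3K9me3 peptide was read by AlphaScreen. Buffer was PBS pH 7.4 with 0.01% Tween-20. Incubations ran 30 min at room temperature, with 10 ug/mL donor/acceptor beads.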
PI5P4K alpha inh = blocks human PI5P4K alpha kinase activity | P48426 | PI5P4Kalpha enzyme, ADP-Glo luminescence, 60 min; hits give low values | max response, % | actives 1.2% (n = 330,000) | AID 652105; active = max response of -50% or lower; inconclusive = between -30% and -50%; inactive = -30% or higher; also: value at the top dose of about 77 µM; % is scaled to controls: 0 for no effect and ±100 for the full control effect
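ADP-Glo luminescence end-point after a 60 min room-temperature kinase reaction. PI5P4Kalpha and substrate in HEPES pH 7.4 buffer with EGTA, 0.1% CHAPS and 5% DMSO; ATP at 5 microM final.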
BAZ2B inh = blocks human BAZ2B; Q9UIF8; AlphaScreen BAZ2B-H3K14Ac peptide displacement; Potency, µM (doses to about 114 µM), for inactives: top-dose activity change, negative = inhibition, actives largely listed as inhibitors; actives 4.4% (n = 360,000); AID 504333; also: potency is read from the fitted curve at half-maximal effect; % is scaled to controls: 0 for no effect and ±100 for the full control effect; nearly all actives have a fitted effect of over 60% in size
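Complex of BAZ2B and biotin-H3K14Ac (50 nM apiece) forms over 30 min at RT, then faces library compounds up to 110 uM for another 30 min; AlphaScreen beads added, 20 min dark incubation, luminescence read.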
L3MBTL1 block = blocks human L3MBTL1. AID 485360. Potency, µM (titrated, usually from 57.1 µM), for inactives: at the highest dose activity, negative = inhibition, most hits filed as inhibitors. Q9Y468. AlphaScreen L3MBTL1–H3K9me1 peptide binding. actives 0.66% (n = 230,000); also: potency is read from the fitted curve at half-maximal effect; % is scaled to controls: 0 for no effect and ±100 for the full control effect; nearly all actives have a fitted effect of over 60% in size
Target sequence (Q9Y468 whole entry, looked up): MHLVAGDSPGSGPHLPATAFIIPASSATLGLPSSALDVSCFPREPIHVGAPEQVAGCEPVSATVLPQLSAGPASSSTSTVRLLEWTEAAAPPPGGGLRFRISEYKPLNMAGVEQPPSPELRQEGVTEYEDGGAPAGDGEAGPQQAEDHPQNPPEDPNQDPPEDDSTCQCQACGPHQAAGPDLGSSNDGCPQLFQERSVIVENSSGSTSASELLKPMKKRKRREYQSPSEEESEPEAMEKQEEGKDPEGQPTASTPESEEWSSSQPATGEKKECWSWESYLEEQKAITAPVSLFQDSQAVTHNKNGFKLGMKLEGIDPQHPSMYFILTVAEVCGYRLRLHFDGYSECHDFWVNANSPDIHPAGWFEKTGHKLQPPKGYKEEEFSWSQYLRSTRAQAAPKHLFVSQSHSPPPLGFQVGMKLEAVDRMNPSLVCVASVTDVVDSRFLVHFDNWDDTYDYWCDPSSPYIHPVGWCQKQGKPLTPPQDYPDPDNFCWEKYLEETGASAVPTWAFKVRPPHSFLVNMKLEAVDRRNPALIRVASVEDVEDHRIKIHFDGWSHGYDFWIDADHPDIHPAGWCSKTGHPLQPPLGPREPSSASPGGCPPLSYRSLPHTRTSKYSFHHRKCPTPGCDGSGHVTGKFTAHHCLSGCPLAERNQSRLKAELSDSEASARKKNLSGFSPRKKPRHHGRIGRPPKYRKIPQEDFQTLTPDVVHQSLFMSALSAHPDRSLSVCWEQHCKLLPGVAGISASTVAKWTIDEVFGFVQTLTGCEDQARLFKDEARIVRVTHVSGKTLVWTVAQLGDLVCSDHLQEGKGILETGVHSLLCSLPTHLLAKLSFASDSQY
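L3MBTL1 (50 nM) pre-complexed 30 min with biotinylated H3(1-15)K9me1 peptide (75 nM), then compounds added for 30 min at room temperature; AlphaScreen streptavidin donor/nickel chelate acceptor beads (10 ug/mL final) read after 30 min dark incubation.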
KDM4E inh = inhibitors of human JMJD2E histone demethylase; JMJD2E catalytic domain, FDH-coupled NADH fluorescence (FDH is formaldehyde dehydrogenase); Potency, µM (series often up to 57.1 µM), for inactives: at the top dose activity change, negative = inhibition, actives largely listed as inhibitors; actives 1.6% (n = 230,000); active = well fitted inhibition curve with a large enough effect, not every such curve was filed as active; inconclusive = small, poorly fitted or top-dose-only effect, or another doubt; inactive = no such curve, though single readings can be large or run the other way;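 also: potency is read from the fitted curve at half-maximal effect; 0% = wells with enzyme and -100% = buffer wells without enzyme; nearly all actives have a fitted effect of over 50% in size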
An asterisk follows results filed as active; ? = inconclusive; . = no result given; [ ] = dose if it differs, or a comment. Unless noted, calls follow the shape of the dose curve; as a rule, active = well fitted inhibition curve with a large enough effect; inconclusive = small, poorly fitted or top-dose-only effect; inactive = no such curve, though single readings can be large or run the other way.

SMILES | JMJD2A Tudor inh | HP1b chromo inh | PI5P4K alpha inh | BAZ2B inh | L3MBTL1 block | KDM4E inh
O=C(CN1C(=O)c2cccc3cccc1c23)Nc1ccccc1Br | -1% | 25% | . | 3%[57.1 µM] | . | .
Cc1n[nH]c(=S)n1-c1ccccc1 | 89µM* | 20% | 3 | -31% | -15% | 5%
COc1cc(Br)c(/C=C(\C#N)c2nc3ccccc3[nH]2)cc1OC | ? | 34% | . | -24% | . | .
CN(C)c1ccc(C(CNS(=O)(=O)c2ccc(Cl)cc2)N2CCOCC2)cc1 (configuration not stated) | ? | -18% | . | 40µM* | . | .
O=[N+]([O-])c1cc(/C=N\Nc2nccs2)ccc1O | . | . | . | 4µM* | . | ?
CCN(CC)C(=S)SC1CCCCN(C(=O)c2ccccc2)C1=O (configuration not stated) | 5% | 48% | 8 | 1% | -3% | -5%
CCOC(=O)C1CCCN(C(=O)COC(=O)C2=COCCO2)C1 (configuration not stated) | 50µM* | -3% | -10 | ? | 0% | -3%
C=CCN1CCc2c(cc(O)c(O)c2Br)[C@@H](c2ccccc2)C1 | ? | 7% | -8 | . | . | 14µM*
Nc1[nH]c2cc([N+](=O)[O-])ccc2c1-c1ccccn1 | ? | ? | -7 | 28µM* | . | .
Cc1cc(C)n2nc(SCC(=O)N/N=C/c3cccc(Br)c3)nc2n1 | -15% | 28% | . | -2% | . | 4%
COC(=O)C1=C(C)N(CCCC(=O)O)C(=O)NC1c1ccc(C(F)(F)F)cc1 (configuration not stated) | -3% | 29% | -81* | -31% | 3% | .
COc1ccc(-c2nc3sc(CCNC(=O)c4cc(OC)c(OC)c(OC)c4)c(C)n3n2)cc1 | -15% | 19% | . | -2% | . | .
Oc1ccc(Nc2nc(-c3ccc(O)cc3)cs2)cc1 | ? | ? | . | 28µM* | -15% | -21%
NNC(=O)c1cc2c(ccc3ccccc32)o1 | -19% | -4% | -18 | 6% | 5% | ?
O=C(CCNc1ccc(Cc2ccncc2)cc1)c1ccc([N+](=O)[O-])cc1 | 22µM* | ? | -25 | ? | ? | -38%
COC(=O)c1sc(NC(=O)c2cc(-c3ccccc3)nc3ccccc23)c(C#N)c1C | -3%[57.1 µM] | 7.9µM* | ? | -33% | -13% | -1%
Fc1ccc(-n2c(Cn3nnc4ccccc43)n[nH]c2=S)cc1 | 18µM* | 31% | -5 | ? | 5% | ?
Cc1cc(C=O)c(C)n1-c1ccc(Cl)c(C(=O)O)c1 | 20µM* | 40µM* | -54* | 25µM* | 4µM* | -21%
CN(C)c1ccc(C(=S)Nc2ccccc2)cc1 | -20% | 1% | 4 | ? | -22% | -5%
O=C(CCC(=O)c1ccccc1)NCc1ccccc1 | 4% | 24% | -8 | -7% | -1% | -5%
O=S(=O)(Cc1ccc(Cl)cc1)N1CCN(c2ncccn2)CC1 | -8% | 32% | 1 | -10% | . | .
CCN(CC)P(=O)(Nc1ccc(C)cc1Br)c1ccc(N(C)C)cc1NC(=O)c1ccco1 (configuration not stated) | 40µM* | ? | -8 | ? | . | -14%
COc1ccc2[nH]c3c(N4CCN(Cc5ccc6c(c5)OCO6)CC4)ncnc3c2c1 | ? | -25% | -23 | 50µM* | -4% | ?
COc1cc(Cn2ccnc2)c(OC)cc1Cn1ccnc1 | -35% | 6% | . | 79µM* | -16% | 7%
O=C(O)c1ccc(N/N=C/C=C/c2ccc([N+](=O)[O-])o2)cc1 | 45µM* | ? | ? | 40µM* | . | .
SMILES | JMJD2A Tudor inh | HP1b chromo inh | PI5P4K alpha inh | BAZ2B inh | L3MBTL1 block | KDM4E inh
O=C(CN1C(=O)CC(c2ccco2)Sc2ccccc21)Nc1cccc(C(F)(F)F)c1 (configuration not stated) | -9% | 31% | . | -37% | . | .
CCCCCCCCCn1c2c(c(=N)c3c1CCC3)CCC2 | ? | 15% | -1 | 7% | 21%[11.4 µM] | -2%
O=C(O)c1ccc2c(=O)[nH]c(CN3CCOCC3)nc2c1 | 35µM* | 14% | ? | ? | . | -5%
COc1ccc(Cl)cc1NC(=O)c1c(NCc2ccc(C)o2)sc2c1CCCCC2 | ? | -19% | . | -26% | . | .
BrC(=C\c1ccccc1)/C=N/N1CCN(Cc2ccccc2)CC1 | ? | ? | 1 | ? | -15% | -3%
CCc1nnc(NC(=O)c2nc(S(=O)(=O)Cc3ccccc3)ncc2Cl)s1 | 7.9µM* | 18%[57 µM] | ? | ? | . | .
O=C(c1cccc(F)c1)N1CCN(Cc2ccco2)CC1 | 7.9µM* | -14% | 4 | 50µM* | 1% | -17%
COc1ccc(Cl)cc1NC(=O)c1c(NCc2ccc(C)o2)sc2c1CCC(C)C2 (configuration not stated) | -35% | 23% | . | -6% | . | .
O=C(CNC(=O)c1ccccc1F)OCc1cc(=O)n2ccsc2n1 | 1% | 59% | . | 7% | . | .
C#CCOCCOCCOCCNc1nc(N2CCN(C(=O)CCCCCCCCCCNC(=O)[C@H]([C@@H](C)CC)n3cc(CCCCN=C(N)N)nn3)CC2)nc(N2CCN(C(=O)CCCCCCCCCCNC(=O)[C@H]([C@@H](C)CC)n3cc(CCCCN=C(N)N)nn3)CC2)n1 | . | . | . | 50µM* | -7% | .
COc1ccccc1/C=C\C=N\n1c(C2CCCCC2)n[nH]c1=S | -22% | ? | -4 | ? | -11% | ?
O=C(c1cccc(F)c1)N1CCCN(C(=O)c2cccc(F)c2)CC1 | 4% | 36% | 5 | -12% | 3% | 8%
CCN1C(=O)[C@@H]2C(C(=O)c3cnccn3)=NN[C@@H]2C1=O | 45µM* | -2% | 3 | -14% | 10% | -29%
CNc1nnc(SCC(=O)N2c3ccccc3NC(=O)CC2C)s1 (configuration not stated) | -7% | 26% | 1 | 5% | 0% | .
Cc1cc(C)n(Cc2ccc(C(=O)N/N=C/c3ccc(-c4ccc([N+](=O)[O-])cc4)o3)o2)n1 | 50µM* | ? | 0 | 20µM* | . | .
COc1ccc(CNC(=O)CN2C(=O)c3cccnc3Oc3ccc(C)cc32)cc1 | -20% | 34% | . | -17% | . | .
COc1cc(OC)c(OC)cc1CN1CCc2ccccc2C1 | 56µM* | ? | . | ? | . | -20%
C=CCNc1nc(-c2c(C)nc3sccn23)cs1 | -30% | 18% | -2 | -11% | -12% | -26%
O=C(NCc1ccc(F)cc1)C(c1ccccc1)c1ccccc1 | 4% | 58% | 1 | -5% | 2% | .
COc1ccc2nc(C)cc(N3CCC(C(N)=O)CC3)c2c1 | -4% | 37% | 1 | -33% | . | -1%

Source: PubChem BioAssay (National Center for Advancing Translational Sciences (NCATS))
